GLA spleen mod: qHTS Assay for Inhibitors and Activators of Human alpha-Galactosidase From Spleen Homogenate; human spleen homogenate, 4MU-alpha-Gal fluorescence, 40 min; hit rate 0.008% among 240,000; Potency, µM (titrated, usually from 80 µM), for the others: top-dose activity change, negative = inhibition, hits mostly inhibitors; Alpha-galactosidase A (Homo sapiens), P06280;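 further: potency means the concentration at half of the fitted maximal effect; 0% = enzyme with vehicle and -100% = no enzyme basal signal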
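Human spleen homogenate (1 ug) was the enzyme source, with 4-methylumbelliferyl-alpha-D-galactopyranoside (1 mM final) in pH 5.0 citrate buffer with 0.01% Tween-20. Compounds were titrated; after 40 min at 37C, NaOH/glycine stop, 4-MU fluorescence read; AC50 from Hill fits.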
HTT cytoprotect: qHTS Multiplex Assay to Identify Dual Action Probes in a Cell Model of Huntington: Cytoprotection (ATP). hit rate 0.14% among 230,000. PC12 HTT-Q103 induced, cytoprotection, ATP luminescence, 40 h. AID 1471, 2008. Potency, µM (highest dose often 56.4 µM), without a hit: cytoprotection (ATP increase), most hits filed as activators; further: potency means the concentration at half of the fitted maximal effect; % of control where 0% means no effect; nearly all actives have a fitted effect of over 45% in size
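Compounds added alongside 100 nM tebufenozide, which induces toxic Q103 huntingtin exon 1-GFP in stable PC12 cells; surviving cells quantified by luminescent ATP measurement. Medium: phenol red-free DMEM, 5% equine and 5% calf serum.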
HTT aggregate: qHTS Multiplex Assay to Identify Dual Action Probes in a Cell Model of Huntington: Aggregate Formation (GFP) | PC12 HttQ103-GFP aggregates, Acumen cytometry, 40 h | Potency, µM (doses to about 46.1 µM), for inactives: at the highest dose activity change, negative = inhibition, hits mostly inhibitors | hit rate 1.1% among 220,000 | AID 1688, 2009; further: potency means the concentration at half of the fitted maximal effect; on the % scale 0 is the no-effect control and ±100 the full control effect; nearly all actives have a fitted effect of over 60% in size
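PC12 cells stably carrying ecdysone-inducible HTT exon 1 Q103–GFP were induced with tebufenozide (100 nM final) and treated with library compounds in titration. GFP aggregates in lysates were counted by laser scanning cytometry.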
PKM2 act: qHTS Assay for Activators of Human Muscle isoform 2 Pyruvate Kinase | Potency, µM (titrated, usually from 57.5 µM), without a hit: at the top dose activation, actives largely listed as activators | AID 1631, 2009 | purified PKM2, Kinase-Glo ATP luminescence, activation; response scale: 0% is enzyme alone, no compound | hit rate 0.34% among 260,000 | Pyruvate kinase PKM (Homo sapiens), P14618; further: potency means the concentration at half of the fitted maximal effect; on the % scale 0 is the no-effect control and ±100 the full control effect; nearly all actives have a fitted effect of over 55% in size
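Purified hPK-M2 (>95%) run at intermediate activity with 0.1 mM ADP and 0.5 mM PEP in 50 mM imidazole pH 7.2, KCl, MgCl2; 1 h room temperature. ATP formed read by Kinase-Glo luminescence; normalized to uninhibited and no-enzyme controls.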
GLA inh pH 4.5: qHTS Assay for Inhibitors of Human alpha-Galactosidase at pH 4.5; 230,000 tested, under 10 active; AID 1467, 2008; purified enzyme, 4-MU-alpha-Gal fluorescence, pH 4.5; Alpha-galactosidase A (Homo sapiens), P06280; activity change, negative = inhibition, % at 105 µM;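 further: 0% = full activity with enzyme and -100% = basal without enzyme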
Target sequence (P06280 whole entry, looked up): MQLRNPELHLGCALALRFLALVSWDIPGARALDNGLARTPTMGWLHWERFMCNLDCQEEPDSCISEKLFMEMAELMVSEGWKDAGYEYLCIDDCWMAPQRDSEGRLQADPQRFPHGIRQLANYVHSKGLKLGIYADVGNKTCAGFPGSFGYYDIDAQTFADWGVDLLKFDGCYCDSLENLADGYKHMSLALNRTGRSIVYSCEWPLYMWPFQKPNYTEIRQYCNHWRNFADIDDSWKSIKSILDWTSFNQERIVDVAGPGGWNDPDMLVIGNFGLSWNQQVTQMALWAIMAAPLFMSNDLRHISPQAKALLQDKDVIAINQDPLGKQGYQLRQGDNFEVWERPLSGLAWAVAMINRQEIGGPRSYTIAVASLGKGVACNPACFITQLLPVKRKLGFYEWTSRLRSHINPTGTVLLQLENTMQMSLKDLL
Active calls of the source: *; u = inconclusive; x = no result given; [ ] = remark or other dose. In the library only some 1.2% were active in any assay of this set; here they are far more common. The call rests on the fitted dose curve; in most records, active means well fitted curve in the direction sought with a large enough effect; inconclusive means small, poorly fitted or top-dose-only effect, or another doubt; inactive means no such curve, though single readings can be large; an effect the other way counts as inactive or inconclusive.

SMILES	GLA spleen mod	HTT cytoprotect	HTT aggregate	PKM2 act	GLA inh pH 4.5
O=C(c1c(O)c2ccc(Cl)cc2[nH]c1=O)C1CC1	-15.6%	-13.2%	x	x	-2.4
O=C(c1ccc(Cn2cc(Br)cn2)cc1)N1CCN(c2ccccc2)CC1	2.9%	-26.0%	-13.0%	4.47µM*	-5.0
CO[C@@H]1COC(=O)[C@@H](C)NC(=O)C/C=C\[C@@H](C)[C@H](NS(=O)(=O)c2ccc(C)cc2)COC(=O)[C@H](C)NC(=O)C/C=C\[C@H]1C	5.1%[17.5 µM]	-11.6%[10 µM]	x	x	x
CCN(CC(=O)O)C(=O)c1cccnc1	x	-10.5%[10 µM]	x	x	x
CCCn1c(=O)c(C(=O)NNS(=O)(=O)c2ccc(Cl)cc2)c(O)c2ccccc21	5.0%	-7.4%[10 µM]	14.1µM*	0.1%	-4.0
COc1ccc(O)c(/C=N/NC(=O)CSc2nnc(C)n2-c2ccccc2)c1	-2.6%	-42.6%	7.94µM*	-2.6%	3.7
Cc1cc(C)c2ccc(N)nc2c1O	0.7%	16.3%[1.9 µM]	8.91µM*	6.7%	-1.8
O=C(O)c1ccccc1-c1ccc(C(F)(F)F)cc1	x	u	16.7%	x	x
COCc1ccc(O)c2ncccc12	-17.8%	-73.0%[10 µM]	11.2µM*	-1.8%	2.2
COc1cc(C(=S)N2CCN(c3ccccc3Cl)CC2)cc(O)c1O	0.5%	-1.7%[10 µM]	-9.2%	3.55µM*	4.9
CC(C)OC(=O)Nc1ccc(-c2ccc(NC(=O)OC(C)C)cc2Cl)c(Cl)c1	-1.6%	4.9%[10 µM]	25.1%[9.22 µM]	4.0%	-4.0
O=C(Nc1ccccc1)c1cc2ccccc2c(=O)s1	-4.5%	x	11.2µM*	7.3%	-12.6
C=CCc1cccc(/C=N/NC(=O)C(=O)Nc2ccc(C)cc2)c1O	3.4%	x	x	-3.8%	9.5
O=C(NCCc1ccccc1)c1oc2ccccc2c1COc1ccccc1	-8.9%	37.1%[10 µM]	14.1µM*	-3.9%	-12.6
c1cc(-c2nnc3sc(C4CCCCC4)nn23)ccn1	-4.9%	4.5%	12.6µM*	-3.9%	-0.4
Cn1c(=O)c2[nH]c(CS(=O)(=O)Cc3nc4c([nH]3)c(=O)n(C)c(=O)n4C)nc2n(C)c1=O	x	-8.9%[10 µM]	x	x	x
COc1cc2oc(=O)cc(-c3ccc(-c4sccc4C=O)cc3)c2c(OC)c1OC	-3.8%	-37.5%	x	x	-5.7
Cc1cccc(/C=N/NC(=O)Cc2ccc(Cl)cc2)c1O	x	x	x	0.9%	x
COc1ccccc1-n1c(-c2ccccc2)c[n+]2c1CCc1ccccc1-2	-2.2%	-86.8%	2.24µM*	-1.0%	-0.4
CCOc1ccc(-n2nnc3c(=O)n(CC(=O)Nc4cc(C)on4)cnc32)cc1	8.2%	-13.7%[10 µM]	-0.9%[9.22 µM]	15.8µM*	-9.1
COc1cc2ccc([C@H](C)NCC#N)cc2cc1OC	x	3.1%[10 µM]	x	x	x
Cc1cccc(/C=N\NC(=O)c2ccc(Cl)cc2)c1O	-11.0%	-82.1%[10 µM]	0.447µM*	-6.2%	-3.0
CCOc1ccc(C(=O)N2CCN(c3cccc(C)c3C)CC2)cc1	7.6%	18.2%[10 µM]	u	14.1µM*	6.9
O=c1c(CCc2ccccc2)nc2cnc(N3CCNCC3)nc2n1CCc1ccccc1	2.3%	-328.8%	x	x	x
COc1ccc(-n2c(-c3ccc(Br)cc3)c[n+]3c2CCc2ccccc2-3)cc1	-18.3%	-12.6%[10 µM]	12.6µM*	-0.2%	-0.4
SMILES	GLA spleen mod	HTT cytoprotect	HTT aggregate	PKM2 act	GLA inh pH 4.5
CC1CCN(c2ncnc3ccccc23)CC1	2.6%	24.2%[10 µM]	22.4µM*	-1.8%	-6.3
N[C@@H](CC1=CS(=O)(=O)c2ccc(Cl)cc21)C(=O)O	x	3.8%[10 µM]	x	x	x
CC1=C(C(=O)OCc2ccc3c(c2)OCO3)C(c2ccc(O)c([N+](=O)[O-])c2)NC(=O)N1 (configuration not stated)	3.7%	x	7.08µM*	-30.6%	-1.6
COC(=O)[C@@H]1CC[C@H](C)[C@@H](c2ccc(C)cc2)N1C(=O)c1ccc(/C=N\OC[C@@H](C)[C@H](OCc2ccccc2)C(C)C)cc1	5.2%[17.5 µM]	-40.3%[10 µM]	x	x	x
O=C(CNC(=O)c1ccc(F)cc1)N/N=C/c1cc(Br)ccc1OCc1ccccc1	-0.8%	x	u	0.4%	-13.2
O=S(=O)(Nc1ccc(Cc2ccncc2)cc1)c1cccs1	-0.2%	-18.4%	-32.1%	25.8%	2.5
COc1ccc(/C=C/c2cc(-c3ccc(C)cc3)o[n+]2C)cc1	-1.0%	-69.1%	4.47µM*	4.2%	3.7
O=C(CNC(=O)c1cccc(F)c1)N/N=C/c1cc(Br)ccc1OC(=O)/C=C/c1ccco1	-7.9%	x	8.91µM*	14.0%	-6.5
Cc1ccc(CN2CCN(CC3CC4C=CC3C4)CC2)cc1 (configuration not stated)	-1.2%	-8.1%	3.16µM*	-5.2%	2.2
CC(C)(C)c1ccc(C(=O)c2c[nH]c(C(=O)NCc3cccnc3)c2)cc1	1.4%	6.7%[10 µM]	-15.1%	-1.5%	-10.4
CC(=O)c1c(O)c2ccccc2n(C)c1=O	-3.8%	u	-7.9%	1.4%	-4.0
Cc1cccc(-n2c(C)n[nH]c2=S)c1	-21.4%	3.55µM*	11.7%	-5.7%	9.6
Cc1cc(=O)n2nc(-c3ccccc3)sc2n1	8.1%	2.8%[10 µM]	6.8%	1.7%	-0.3
CN(C)c1ccc(-c2nc(N3CCNCC3)c3ccccc3n2)cc1	12.1%	-76.0%	x	x	-1.3
COc1cc2c(cc1O)CCN[C@@]21CS[C@H]2c3c(OC(C)=O)c(C)c4c(c3C(COC1=O)N1C2C2c3c(cc(C)c(OC)c3O)CC([C@@H]1O)N2C)OCO4 (some centres not stated)	x	-29.5%	0.0025µM*	x	x
O=c1c2ccccc2nc2n1C(CSCc1ccc(Cl)cc1Cl)CS2 (configuration not stated)	1.4%	-40.5%	8.91µM*	1.4%	0.9
N#C/C(=C/Nc1ccccc1)c1ccsc1	2.0%	-8.1%	12.6µM*	-3.7%	3.9
COc1cccc(CNC(=O)N2CCN(c3ccccc3)CC2)c1	x	x	x	1.5%	x
Cc1cc2[nH]c(=O)c(=O)[nH]c2cc1S(=O)(=O)Nc1ccccc1F	x	x	x	10µM*	x
COc1cccc(OCC(=O)Nc2c(C(=O)Nc3ccc(OC)cc3OC)oc3ccccc23)c1	x	-8.0%[0.074 µM]	x	x	x
N[C@@H]1CCN(O)C1=O	16.5%	-29.3%	x	x	-12.8
COc1ccc(CNC(=O)C(c2cccs2)N(C(=O)c2csnn2)C2CC2)cc1 (configuration not stated)	-3.8%	25.1µM*	-10.8%	13.9%	-6.6
O=C(O)[C@@H]1[C@@H](C(=O)NCc2ccncc2)[C@@H]2C=C[C@@H]1O2	x	-1.7%[10 µM]	x	x	x
NC(N)=NC[C@@H]1COC2(CCCCC2)O1	-6.4%[29.1 µM]	18.5%[17.1 µM]	15.3%[20.6 µM]	x	-8.8

Compound activity (PubChem BioAssay)
